In all, about 360,000 compounds went through this assay and about 130 (0.036%) were called active. Shown is part of a subset that was picked to be rich in actives. Values without a mark were called inactive. No stated cut-off is given here; in the data, active means potentiation above about 30%; inactive means the rest.
These compounds were tested against D(1A) dopamine receptor (Homo sapiens) (UniProt P21728) (assay: Potentiators of Human D1 Dopamine Receptor: qHTS). Details: HEK293 TREx D1 cells, calcium flux, dopamine EC20 potentiation; at 10 µM; active compounds read high.
Chain of D(1A) dopamine receptor (Homo sapiens) (P21728 whole entry, looked up): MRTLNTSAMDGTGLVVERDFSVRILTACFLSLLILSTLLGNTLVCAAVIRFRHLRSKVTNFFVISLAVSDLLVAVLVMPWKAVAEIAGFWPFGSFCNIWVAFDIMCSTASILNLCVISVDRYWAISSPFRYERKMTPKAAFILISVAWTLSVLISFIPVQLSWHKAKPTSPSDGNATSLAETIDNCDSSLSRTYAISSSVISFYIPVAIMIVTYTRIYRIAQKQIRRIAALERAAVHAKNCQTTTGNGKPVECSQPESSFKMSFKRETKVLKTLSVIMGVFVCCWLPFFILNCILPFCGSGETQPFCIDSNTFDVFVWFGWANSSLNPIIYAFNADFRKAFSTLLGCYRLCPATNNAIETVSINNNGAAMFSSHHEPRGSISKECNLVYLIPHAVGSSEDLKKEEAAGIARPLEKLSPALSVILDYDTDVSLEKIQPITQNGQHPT
Text: Dopamine receptors (DARs) are involved in the etiology and/or therapy of a number of neuropsychiatric and endocrine disorders. For instance, all receptor-based antiparkinsonian drugs work via stimulating the D1 DAR subtype whereas all FDA-approved antipsychotic agents are antagonists of this receptor. […] There are three different types of allosteric modulators that we are seeking, two of which will stimulate or augment receptor signaling, allosteric agonists and potentiators, while the third, allosteric antagonists, will attenuate receptor signaling. The present primary screening assay measures compound potentiation of an EC20 dopamine response by tracking calcium flux in a […], inducible Hek293 Trex D1 cell line.
NIH Chemical Genomics Center [NCGC]
NIH Molecular Libraries Probe Centers Network [MLPCN]
Assay Submitter (PI): David Sibley
Freshly passaged cells are plated in 1536 well black, clear bottom plates at a density of 4000 cells/well in 3 ul of complete media containing 1x tetracycline inducer. After an overnight incubation at 30 C in 5% CO2, cells are loaded with 2 ul of the no wash Calcium Assay Kit (ABD Bioquest) and incubated at room temperature for 30 to 90 minutes. A 10 cycle (1 second/cycle) baseline measurement is taken and then the FDSS online 1536 pintool delivers 23 nl of compound library (as well as dopamine controls) to the plate. The plate is measured for kinetically at 1 cycle/sec for 180 seconds and is considered to be the agonist portion of the assay (eg, compounds which activate a positive calcium response during this portion are flagged as potential agonists). Following the 180 second read, 1 ul of an EC20 of dopamine is delivered by an onboard pipette head. Measurements are taken kinetically for an additional 180 seconds.
For `O=C1C2(Cl)C3(Cl)C4(Cl)C(Cl)(Cl)C5(Cl)C3(Cl)C1(Cl)C5(Cl)C24Cl` (stereo not given), the potentiation was 54.8% (active).
With `Cc1cccc(-n2c(O)c(C=NC34CN5CN(CN(C5)C3)C4)c(=O)[nH]c2=O)c1` the potentiation was -1.15%.
Work on `COP(=O)(NS(=O)(=O)c1ccccc1)OC` yielded a potentiation of -2.85%.
With `Clc1cccc(Cl)c1Cl` the potentiation was -1.55%.
Compound `CNC(=O)O/N=C(\N)Cc1csc2ccccc12` has a potentiation of -9.15%.

From PubChem BioAssay AID504651 (National Center for Advancing Translational Sciences (NCATS), 2011)
Further: 0% is about no effect.
